Rows were chosen to be rich in hits. Some 2.6% of all compounds tested hit in one or more screens of this group.
CCT chaperon mod = modulators of cytosolic chaperonin (CCT/TRiC) activity; activity change, % (no concentration beside the values), hits read low; purified chaperonin ATPase assay, HTRF ADP detection, 30 min; 360,000 compounds, 0.3% hits; in the data active = activity change below about -30%; note: % is set by controls: 0 for no effect and ±100 for the full control effect
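ATPase activity: ADP formed was measured by HTRF Transcreener (665/615 nm ratio) after 30 min at 37 deg C with 10 uM ATP. Compounds screened at one 76 uM concentration against 40 or 20 nM TRiC in Tris pH 7.4/KCl/MgCl2/DTT buffer.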
Nrf2 activator = activators of Nrf2 (ARE) signaling; AREc32 ARE-luciferase reporter (MCF7-derived line), luminescence, 24 h; Potency, µM (highest dose often 46.1 µM), inactives show at the top dose activation, usual class: activators; 410,000 compounds, 0.31% hits; AID 624171; note: potency is the fitted concentration of half-maximal effect; % of control where 0% means no effect; nearly all actives have a fitted effect of over 65% in size
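Steps: seed AREc32_Fluc cells (1000/well, 5% FBS OPTI-MEM); incubate overnight at 37 deg C; add 23 nL compound; incubate 24 hr; add Steady-Glo; hold 30 min RT; read luminescence.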
TCR activator = T cell receptor activation. AID 504894. Potency, µM (highest dose often 9.22 µM), without a hit: top-dose activation of IL-2 secretion, usual class: activators. 330,000 tested, under 10 active. primary human leukocytes, anti-CD3, IL-2 HTRF, 48 h; note: % of control where 0% means no effect
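1) Mix primary human leukocytes, a-CD3 beads and compound. 2) Incubate 48 hr. 3) Add HTRF IL-2 reagents (a-IL-2-K, a-IL-2-d2).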
A-T KAP1 phos = potential ataxia-telangiectasia treatment. F2112 A-T fibroblasts, KAP-1 phosphorylation AlphaLISA; neocarzinostatin DNA damage 30 min before lysis. AID 485349. 320,000 compounds, 0.19% hits. Potency, µM (highest dose often 57.5 µM), for inactives: top-dose activation, hits mostly activators; note: potency is the fitted concentration of half-maximal effect; % of control where 0% means no effect; nearly all actives have a fitted effect of over 45% in size
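ATM-like activity read as KAP-1 phosphorylation via AlphaLISA donor/acceptor antibody pairs after lysis and 6 hr at 25C. Cells were ATM-null patient fibroblasts (F2112, hTERT), dosed 60 min, then exposed to the DSB inducer NCS for 30 min.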
Nrf2 block = Nrf2 pathway inhibition | A549 ARE-Fluc reporter, luciferase luminescence, 18-24 h | Potency, µM (top dose mostly 46 µM), inactives show at the highest dose activity change, negative = inhibition, actives largely listed as inhibitors | 360,000 compounds, 2.1% hits | AID 504444; note: potency is the fitted concentration of half-maximal effect; % is set by controls: 0 for no effect and ±100 for the full control effect; nearly all actives have a fitted effect of over 60% in size
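A549 ARE_Fluc cells (5000/well, 5% FBS OPTI-MEM) pre-incubated 2 h, then treated with compounds 18-24 h at 37C/5% CO2 in concentration-response. CellTiter-Fluor viability read first; BugLite luciferase luminescence after 15 min at room temperature gives Nrf2 activity.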
A549 viability = kills or reduces viability of A549 cells in Nrf2 counter-screen; AID 504648; 390,000 compounds, 0.16% hits; Potency, µM (series often up to 46 µM), without a hit: at the top dose activity change, negative = cytotoxicity, actives largely listed as inhibitors; A549 ARE-Fluc cells, CellTiter-Fluor viability, 18-24 h; note: potency is the fitted concentration of half-maximal effect; % is set by controls: 0 for no effect and ±100 for the full control effect
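A549 ARE-Fluc cells in 5% FBS OPTI-MEM, 5000 cells/well, rested 2 h then exposed to compounds in concentration-response for 18-24 h at 37 °C. Viability by CellTiter-Fluor fluorescence (Ex 405/Em 525) after 30 min; luciferase luminescence (BugLite, 15 min, RT) read afterwards.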
* marks the source's active call; other numbers are inactive results; ? = inconclusive; / = no result given; [ ] = another dose, or the depositor's remark. Unless noted, calls come from the whole dose curve; as a rule, active = well fitted curve in the direction sought with a large enough effect; inconclusive = small, poorly fitted or top-dose-only effect, or another doubt; inactive = no such curve, though single readings can be large; an effect the other way counts as inactive or inconclusive.

SMILES	CCT chaperon mod	Nrf2 activator	TCR activator	A-T KAP1 phos	Nrf2 block	A549 viability
O=C(Nc1ccncc1)c1ccc(-c2ccccc2)cc1	-5	3%	5%	-2%	2.3µM*	0%
Brc1ccc2nc(SCCOc3ccccc3)[nH]c2c1	/	0%	/	/	-3%	-1%
CC(C)N(C(=O)[C@H]1CC(CC(=O)NCCN2CCOCC2)C(=O)N2CCc3c([nH]c4ccccc34)[C@]12C)C(C)C (stereo not given in full)	-2	-1%	1%	9%	7%	12%
COc1cccc(C2CN(c3ccc(F)cc3F)N=C2c2cccs2)c1OC (stereo not given)	2	7%	-5%[46.1 µM]	28µM*	-13%	?
O=C(Cc1ccc([N+](=O)[O-])cc1)NCC1CCCO1 (stereo not given)	-1	0%	-9%	4%	10%	4%
CCn1c(SCC(=O)Nc2nc3ccc(C)cc3s2)nc2c(c1=O)SC(C)C2 (stereo not given)	1	3%	8%	-16%	18µM*	?
C=CCn1cc(C(=O)NCc2ccco2)c(=O)c2cc(S(=O)(=O)N3CCCCCC3)ccc21	0	0%	-7%	-2%	12µM*	-19%
O=C(Nc1ccc(S(=O)(=O)N2CCCCC2)cc1)c1ccncc1	0	0%	-4%	10%	?	-1%
CCN1CCc2c(OCC(=O)N3N=C(c4cccs4)CC3c3ccc(F)cc3)cccc2C1=O (stereo not given)	0	1%	-5%[46.1 µM]	3%	23µM*	-22%
O=C(Nc1ccc(F)cc1)c1ccc(S(=O)(=O)NCC2CCCO2)cc1 (stereo not given)	-1	-1%	-3%	4%	23µM*	23µM*
CCCCN1C(=O)C(=O)NC[C@H]1Cc1cccc2ccccc12	-2	0%	/	/	/	/
Cc1ccc(NC(=O)CSc2nc3c(c(=O)[nH]2)CCC3)cc1Cl	/	3%	/	/	?	-4%
COc1ccc(C2/C=C\CN(C(=O)NC34CC5CC(CC(C5)C3)C4)CC(=O)N2Cc2ccc(F)cc2)cc1 (stereo not given)	-2	5%	-2%	-19%	?	-4%
Cc1nc2cc(NS(=O)(=O)c3cccc4cccnc34)ccc2s1	-1	1%	/	7%	26µM*	1%
O=C(NCCCCc1ccccc1)C1CC(c2cccc(F)c2)=NO1 (stereo not given)	-34*	-1%	-3%	-16%	2%	-2%
O=C1CCc2cc(S(=O)(=O)Nc3ccccn3)ccc2N1	/	/	/	/	15%	12%
CCOc1ccc(CCNC(=O)CCCn2c(=O)c3cccn3c3cccnc32)cc1	/	-1%	/	/	?	12%
CC(NC(=O)C1CCCC1)c1ccc(Br)cc1 (stereo not given)	-3	3%	0%	8%	26µM*	17%
CC(C)Oc1ccccc1C1CC(=O)Nc2cc3c(cc21)OCCO3 (stereo not given)	0	-1%	6%	3%	8.2µM*	?
CCc1ccc(-c2nc(CSCC(=O)N3CCN(c4ccccn4)CC3)c(C)o2)cc1	-5	-1%	-5%	2%	16µM*	?
CCCCNc1c(-c2ccc(OC)c(Sc3ccc(OC)cc3)c2)nc2ccccn12	-4	-2%	-4%	16%	18µM*	?
N=c1c2c(-c3ccccc3)c(-c3ccccc3)n(Cc3ccco3)c2ncn1Cc1ccccc1	0	0%	-1%	2%	12%	5%
CN=c1nc(-c2ccccc2)n(-c2ccccc2)s1	-1	14%	57%	-2%	?	-7%
Cc1ccc(C2=NC(C(F)(F)F)(C(F)(F)F)c3c(n(-c4ccc(F)cc4)c(=O)[nH]c3=O)N2)cc1	-2	0%	4%[46.1 µM]	2%	21µM*	-13%
O=C(CN1C(=O)NC(Cc2c[nH]c3ccccc23)C1=O)NCCc1ccccc1 (stereo not given)	1	0%	1%	2%	?	0%
SMILES	CCT chaperon mod	Nrf2 activator	TCR activator	A-T KAP1 phos	Nrf2 block	A549 viability
CCN1/C(=C/c2ccc3cc(C)ccc3[n+]2C)Sc2ccc3sccc3c21	1	0%	14%	2%	18µM*	-25%
COCCNC(=S)NNC(=O)c1cc(-c2cccnc2)nc2ccccc12	-2	1%	7%	-6%	3%	-1%
COC(=O)c1sc(S(=O)(=O)N2CCCCC2C(=O)O)c(C(=O)OC)c1C (stereo not given)	0	0%	0%	1%	4%	-9%
CCc1nnc(NC(=O)c2cc(S(=O)(=O)N(CC)CC)ccc2Cl)s1	1	3%	-16%	-4%	16µM*	-17%
O=C(COc1ccc(C(=S)N2CCOCC2)cc1)Nc1ccccc1C(F)(F)F	-2	0%	4%	1%[11.5 µM]	?	-1%
O=c1[nH]c(CN2CCN(c3ccccn3)CC2)nc2c(Br)cc(Br)cc12	-15	0%	9%	0%	23µM*	?
COc1ccc(NC(=S)N2CCN(C(=O)C3CCCO3)CC2)cc1 (stereo not given)	-3	0%	2%	-2%	-27%	-2%
Cc1ccc(C(=O)N/N=C/C2=Cc3ccccc3OC2C)cc1 (stereo not given)	-1	4%	1%[46.1 µM]	-1%	?	0%
O=C(COc1ccccc1Br)Nc1ccc(S(=O)(=O)N2CCCC2)cc1	-4	0%	12%	10%	13µM*	-4%
Cc1ccc(NC(=O)C2CCCN2S(=O)(=O)c2ccc3c(c2)n(C)c(=O)c(=O)n3C)c(C)c1 (stereo not given)	1	-1%	1%	-2%	2%	3%
c1ccc(-c2noc(-c3cccc4ccccc34)n2)cc1	-2	1.6µM*	-1%	?	?	11%
COc1cc(C2C=C(Nc3ccccc3)C(=O)N2c2ccccc2)ccc1O (stereo not given)	-2	3%	-2%[46.1 µM]	-8%	18µM*	?
CCNC(=S)N1CCN(C(c2ccccc2)c2ccccc2)CC1	-1	0%	-56%	-1%	26µM*	-12%
CC1CCN(C(=O)c2cc(-c3ccco3)on2)CC1	-1	14µM*	-8%	4%	?	-2%
Cc1ccc2nc3c(cc(C(=O)NC4CCS(=O)(=O)C4)n3Cc3ccccc3)c(=O)n2c1 (stereo not given)	2	0%	-11%	32µM*	7%	?
CCOc1ccc(C(=O)Nc2ccc(NC(=O)c3ccco3)c(Cl)c2)cc1Cl	-1	0%	-1%	/	21µM*	?
CC(c1ccc(F)cc1)n1c(-c2ccc3ccccc3n2)n[nH]c1=S (stereo not given)	-1	0%	/	2%	?	-12%
Cc1ccc(C)c(NC(=S)NNC(=O)c2csc3c2CCC(C)C3)c1 (stereo not given)	1	-1%	0%	3%	21µM*	?
CCN(CC)C(=O)C1CCC(CNS(=O)(=O)c2cccc3cccnc23)CC1 (stereo not given)	-1	3%	2%[46.1 µM]	1%	9%	-3%
Cc1ccc(S(=O)(=O)N2CCN(c3nc(-c4ncco4)nc4ccccc34)CC2)cc1	/	/	/	/	?	-18%

From PubChem BioAssay
